Our source for the composite z-score and z-score values is PubChem BioAssay.

Assay [1] concerns Plasmodium falciparum Sir2 (PF13_0152, Sir2A). The assay can be described thus: Plasmodium falciparum Sir2A binding compounds – biochemical, small-molecule microarray, 635 nm fluorescence, primary screen (AID 1098).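 Also: score merges spot fluorescence intensity with its signal-to-noise ratio.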 Conditions: fluorescence 635 nm, higher = more signal.
The nature of assay [2]: probe aDKK1 binding to arrayed compounds – biochemical, biotinylated probe, 635/667 nm fluorescence, primary screen (AID 1099).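 Also: score merges 667nm spot fluorescence with signal to noise across triplicate slides; reference of the scale not given here.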 Conditions: small-molecule microarray, higher = more signal.
Assay [3] in a line: probe aCHRDL2 binding to arrayed compounds – biochemical, biotinylated probe, 635/667 nm fluorescence, primary screen (AID 1100). Conditions: small-molecule microarray, higher = more signal.
The nature of assay [4]: change in splice reporter luminescence, either direction, cell-based, HEK293, spliceosome inhibition project, primary screen (AID 1101).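 Also: HEK293 cells carrying a splicing-competent luciferase reporter gene; test concentration not given here.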 Conditions: HEK293 splicing luciferase reporter, 24 h, higher = more signal, called active from +8 up or from −8 down.
Assay [5] addresses Fibroblast growth factor 10 (Homo sapiens) (UniProt O15520). As to the kind of experiment: compounds binding fibroblast growth factor 10 – biochemical, small-molecule microarray, 635 nm fluorescence, primary screen (AID 1102). Conditions: FGF10 binding, fluorescence 635 nm, higher = more signal.
The subject of assay [6] is glycogen synthase kinase-3 (GSK3A per assay name; protocol says GSK3B). The assay can be described thus: compounds binding glycogen synthase kinase-3 – biochemical, small-molecule microarray, 635 nm fluorescence, GSK3A, primary screen (AID 1103). Also: the record names both GSK3A and GSK3B. Conditions: fluorescence 635 nm, higher = more signal.
The target of assay [7] is Epidermal growth factor receptor (Homo sapiens) (UniProt P00533). As to the kind of experiment: compounds binding epidermal growth factor receptor – biochemical, small-molecule microarray, 635 nm fluorescence, primary screen (AID 1104).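 Also: score merges 667 nm emission intensity with spot signal to noise over triplicate slides.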 Conditions: EGFR binding, higher = more signal.
The target of assay [8] is Follistatin-related protein 3 (Homo sapiens) (UniProt O95633). The assay can be described thus: compounds binding follistatin-related protein 3 – biochemical, small-molecule microarray, 635 nm fluorescence, primary screen (AID 1105).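 Also: score merges emission near 667 nm and signal to noise per printed spot across three slides.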 Conditions: FSTL3 binding, higher = more signal.
The target in assay [9] is Dickkopf-related protein 1 (Homo sapiens) (UniProt O94907). As to the kind of experiment: small molecules binding DKK1 protein – biochemical, small-molecule microarray, 635 nm fluorescence scan, primary screen (AID 1106).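 Also: score merges emission near 667 nm with signal to noise over three replicate slides.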 Conditions: higher = more signal.
In assay [10] the test system is Inhibin beta A chain (activin A). As to the kind of experiment: small molecules binding activin A – biochemical, small-molecule microarray, 635 nm fluorescence scan, primary screen (AID 1107).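 Also: mouse activin A protein probed at 4.33 µg/mL on printed slides; score merges bound-protein fluorescence near 667 nm with spot signal-to-noise.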 Conditions: INHBA, higher = more signal.

Structures are written as SMILES. Active and inactive are the calls of the source.

Sequence of Fibroblast growth factor 10 (Homo sapiens) (O15520 whole entry, looked up): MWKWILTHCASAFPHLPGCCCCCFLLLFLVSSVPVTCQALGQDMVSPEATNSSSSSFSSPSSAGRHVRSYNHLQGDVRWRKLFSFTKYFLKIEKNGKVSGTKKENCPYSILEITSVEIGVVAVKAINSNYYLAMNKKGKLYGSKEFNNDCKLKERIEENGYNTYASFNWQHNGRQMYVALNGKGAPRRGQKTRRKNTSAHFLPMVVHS
Sequence of Dickkopf-related protein 1 (Homo sapiens) (O94907 whole entry, looked up): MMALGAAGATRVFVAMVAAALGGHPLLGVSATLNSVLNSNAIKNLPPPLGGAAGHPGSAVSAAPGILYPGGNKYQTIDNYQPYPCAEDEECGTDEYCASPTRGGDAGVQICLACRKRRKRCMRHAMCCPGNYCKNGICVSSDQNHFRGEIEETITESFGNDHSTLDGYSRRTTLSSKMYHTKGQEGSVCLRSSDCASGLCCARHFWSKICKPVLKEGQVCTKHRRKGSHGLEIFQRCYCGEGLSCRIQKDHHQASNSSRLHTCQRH
Sequence of Follistatin-related protein 3 (Homo sapiens) (O95633 whole entry, looked up): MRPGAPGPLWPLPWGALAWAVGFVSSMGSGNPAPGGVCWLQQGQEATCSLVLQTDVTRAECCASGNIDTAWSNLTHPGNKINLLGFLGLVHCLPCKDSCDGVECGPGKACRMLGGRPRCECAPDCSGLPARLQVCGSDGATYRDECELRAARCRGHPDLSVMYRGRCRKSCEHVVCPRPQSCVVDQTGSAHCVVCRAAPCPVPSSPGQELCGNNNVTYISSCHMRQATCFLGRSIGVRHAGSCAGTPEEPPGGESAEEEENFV
Sequence of Epidermal growth factor receptor (Homo sapiens) (P00533 whole entry, looked up): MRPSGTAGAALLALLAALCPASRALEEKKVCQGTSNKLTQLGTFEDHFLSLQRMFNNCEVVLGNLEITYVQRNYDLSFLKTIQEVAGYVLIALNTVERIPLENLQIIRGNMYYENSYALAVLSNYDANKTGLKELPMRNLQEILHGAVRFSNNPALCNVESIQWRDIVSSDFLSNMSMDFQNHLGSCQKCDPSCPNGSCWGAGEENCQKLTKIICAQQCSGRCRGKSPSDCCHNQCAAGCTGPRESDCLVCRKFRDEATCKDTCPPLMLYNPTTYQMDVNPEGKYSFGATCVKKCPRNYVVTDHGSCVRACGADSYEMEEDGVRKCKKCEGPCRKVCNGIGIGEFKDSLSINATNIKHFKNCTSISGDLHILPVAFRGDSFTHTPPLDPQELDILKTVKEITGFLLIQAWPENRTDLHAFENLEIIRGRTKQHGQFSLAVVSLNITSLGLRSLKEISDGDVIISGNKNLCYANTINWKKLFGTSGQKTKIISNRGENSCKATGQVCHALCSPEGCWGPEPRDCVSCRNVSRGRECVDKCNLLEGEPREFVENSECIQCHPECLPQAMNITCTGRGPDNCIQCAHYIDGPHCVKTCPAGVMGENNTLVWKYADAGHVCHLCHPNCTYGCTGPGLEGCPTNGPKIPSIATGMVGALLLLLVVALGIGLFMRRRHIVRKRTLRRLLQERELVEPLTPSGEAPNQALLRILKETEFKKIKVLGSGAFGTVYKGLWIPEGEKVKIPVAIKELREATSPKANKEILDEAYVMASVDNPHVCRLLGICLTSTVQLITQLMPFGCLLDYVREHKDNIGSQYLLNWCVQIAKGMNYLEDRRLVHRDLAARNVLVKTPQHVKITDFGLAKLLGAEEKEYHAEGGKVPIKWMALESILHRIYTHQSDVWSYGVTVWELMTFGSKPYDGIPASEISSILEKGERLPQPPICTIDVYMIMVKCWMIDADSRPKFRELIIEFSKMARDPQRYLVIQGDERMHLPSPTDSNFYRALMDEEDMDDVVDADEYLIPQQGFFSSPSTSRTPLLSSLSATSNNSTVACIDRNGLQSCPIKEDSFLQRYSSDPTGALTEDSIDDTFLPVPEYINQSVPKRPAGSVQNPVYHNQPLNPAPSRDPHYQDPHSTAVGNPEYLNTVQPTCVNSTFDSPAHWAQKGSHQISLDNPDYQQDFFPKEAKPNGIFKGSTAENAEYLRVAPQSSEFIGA

As to `CC(=O)NCCCC[C@@H]1NC(=O)[C@@H]2C[C@H](C(=O)NCCCCCC[N+](C)(C)C)[C@H](c3ccc(O)cc3)N2C1=O`, the composite z-score was 1.42 in [1]; -0.134 in [2]; -0.208 in assay [3]; 0.518 in [5]; 0.224 in assay [6]; 0.0882 in [7]. Besides, the composite z-score was found to be 0.977 in assay [8], 1.12 in assay [9] and 0.645 in assay [10]. The z-score in [4] was -0.0826 (inactive).

For the molecule `COCC(=C=CC[C@@H](O)c1ccc(OCCO)cc1)C[C@@H](O)COCc1ccccc1`, the composite z-score in assay [1] was 0.804; in assay [2] it was -0.0148; in assay [3], 0.548; in assay [5], 1.52; in assay [6] it was 0.611; in assay [7] it was 0.158. Also, the composite z-score in [8] is 0.939; in assay [9] it was -0.0983; in assay [10] it was 1.42. In addition, the z-score in [4] is -1.83 (inactive).

For the molecule `CO[C@H]1O[C@H](CO)[C@@H](OC(=O)Nc2ccc(C(F)(F)F)cc2)[C@H](OC(=O)Nc2ccccc2-c2ccccc2)[C@@H]1OC(=O)Nc1ccccc1-c1ccccc1`, the composite z-score in assay [1] turned out to be 1.46; in assay [2] it was 1.07; in assay [3], 0.61; in assay [5], 1.04; in assay [6], 1.29; in assay [7], 0.35. In addition, the composite z-score turned out to be 1.37 in assay [8], 0.507 in [9] and 0.0026 in [10]. For the same molecule, in assay [4], the z-score was -0.0628 (inactive).

Turning to `C=CCNC(=O)[C@H]1[C@@H]2C(=O)O[C@@H](c3ccccc3)[C@@H](c3ccccc3)N2[C@@H](c2ccccc2OCCO)[C@]12C(=O)N(C(=O)OCCOC)c1ccccc12`, the composite z-score is 1.58 in assay [1]; 0.125 in assay [2]; 0.0274 in assay [3]; 1.08 in assay [5]; 1.28 in [6]; 0.341 in assay [7]. Also, the composite z-score was 0.616 in assay [8], 0.239 in [9] and -0.101 in assay [10]. In assay [4], the z-score is -1.24 (inactive).

In the case of `CCc1cccc(NC(=O)O[C@H]2[C@H](OC(=O)Nc3ccc4c(c3)OCO4)[C@H](OC(=O)Nc3ccc4c(c3)OCO4)[C@@H](OC)O[C@@H]2CO)c1`, the composite z-score in assay [1] was 1.44; in assay [2] it was -0.154; in assay [3] it was 0.226; in assay [5], 0.699; in assay [6], 1.32; in assay [7], -0.438. Also, the values for the composite z-score in assay [8], in assay [9] and in assay [10] were 0.791, 0.129 and 0.627, respectively. Further, in assay [4], the z-score was -1.34 (inactive).

On to `C=CCN1C(=O)[C@]2(O[C@H](CCO)[C@@H]([Si](C)(C)c3ccc(OC)cc3)[C@@H]2C)c2ccccc21`, for which the composite z-score in assay [1] was 0.504; in assay [2] it was -0.141; in assay [3], 0.837; in assay [5], -0.876; in assay [6] it was -0.73; in assay [7] it was -0.66. In addition, the composite z-score is -0.608 in assay [8], -1.27 in [9] and 0.456 in [10]. For the same molecule, the z-score in assay [4] is -3.11 (inactive).

For `C=CC(CO)NC(=O)OCC1c2ccccc2-c2ccccc21` (stereo not given), the composite z-score was 0.193 in assay [1]; -0.291 in [2]; -0.475 in [3]; 0.324 in [5]; 0.365 in assay [6]; 0.674 in assay [7]. In addition, the composite z-score in [8] is 0.608; in [9], 0.554; in [10], 0.26. For the same molecule, in [4], the z-score is 0.406 (inactive).

Regarding `Cc1ccc(S[C@]2(C(=O)NCCCN(C)C)CC(=O)N(Cc3ccccc3Cl)[C@@H]2c2ccc(CO)cc2I)cc1`, the composite z-score in assay [1] is -0.393; in assay [2], 0.844; in assay [3], 0.864; in assay [5], -1.29; in [6], -1.19; in [7] it was -1.3. Also, the composite z-score in assay [8] was -0.551; in [9], -1.39; in [10] it was 1.4. In addition, the z-score in assay [4] was -1.53 (inactive).

Turning to `COc1ccccc1CN1C(=O)c2ccccc2[C@@H](C(=O)NCCCN(C)C)[C@@H]1c1ccc(CO)cc1`, the composite z-score in [1] was 1.31; in assay [2], 0.503; in assay [3] it was -0.205; in assay [5], 0.0373; in assay [6], -0.841; in assay [7], -0.127. Also, the figures for the composite z-score in assay [8], in [9] and in assay [10] were -0.235, 0.271 and 0.545, respectively. Further, the z-score in assay [4] was -0.0655 (inactive).

On to `CC[C@H](C)C(=O)O[C@H]1CC[C@]2(C)C3=C(CCC2C1(C)C)[C@]1(C)CC[C@H]([C@H](C)CCCC(C)C)[C@@]1(C)CC3` (stereo not given in full), for which the composite z-score in assay [1] was 0.479; in assay [2] it was -0.0754; in assay [3], -0.314; in assay [5], 0.48; in assay [6] it was 0.634; in [7] it was 0.65. For the same molecule, the composite z-score in assay [8] stood at 0.487; in assay [9], 0.474; in assay [10] it was 0.0848. Besides, in assay [4], the z-score is -0.634 (inactive).

With `C=CCC(OC(C)=O)[C@@H]1[C@@H](N(Cc2cc3ccccc3o2)C(=O)c2cccc3ccccc23)c2cc(OCCCO)ccc2N1C(=O)c1ccc2ccccc2c1` (stereo not given in full), the composite z-score in assay [1] is -0.459; in assay [2] it was 0.245; in [3], 0.246; in assay [5] it was 0.0473; in assay [6] it was -0.553; in assay [7], -0.0798. Moreover, the composite z-score in assay [8] worked out at 0.182; in assay [9] it was 0.0022; in [10], 0.867. The z-score in assay [4] is -1.18 (inactive).

As for `CC1CC/C=C\[C@H]2OC34C=CCN(CCN5CCOCC5)C(=O)[C@H]3N(CCCCCCO)C(=O)[C@@H]4C2C(=O)O1` (stereo not given in full), the composite z-score in [1] is 0.195; in assay [2], -0.301; in assay [3] it was 0.0746; in assay [5], -0.721; in assay [6], -0.993; in [7] it was -1. Besides, the composite z-score was -0.704 in assay [8], -0.355 in assay [9] and 0.516 in assay [10]. The z-score in assay [4] was 0.433 (inactive).

Regarding `COc1ccc(CCNC(=O)[C@@]2(Sc3ccc(C)cc3)CC(=O)N(Cc3cc(C(F)(F)F)cc(C(F)(F)F)c3)[C@@H]2c2ccc(CO)cc2)cc1`, the composite z-score in assay [1] is 0.629; in assay [2], 0.18; in assay [3] it was 1.14; in [5], -1.59; in [6] it was -0.655; in assay [7] it was -1.81. For the same molecule, the composite z-score in [8] is -0.927; in [9] it was -1.88; in assay [10], -0.497. The z-score in assay [4] was 0.257 (inactive).

With `Cc1ccc(F)cc1S(=O)(=O)N[C@@H]1CCN(Cc2ccc3[nH]ccc3c2)C1`, the composite z-score in assay [1] is 0.114; in assay [2], -0.177; in assay [3], -0.124; in [5], 0.482; in assay [6], 0.139; in assay [7], 0.651. Moreover, the composite z-score stood at 1.08 in assay [8], 0.574 in [9] and 0.689 in assay [10]. Moreover, the z-score in [4] is 0.309 (inactive).

In the case of `CN(C)CCCC[C@@H]1NC(=O)[C@H]2C[C@@H](C(=O)NCc3ccc(F)cc3)[C@@H](c3ccc(O)cc3)N2C1=O`, the composite z-score in assay [1] was 0.298; in [2], 0.0179; in [3], -0.4; in assay [5] it was 1.2; in [6], 0.902; in [7] it was 0.0583. Also, the values for the composite z-score in assay [8], in assay [9] and in [10] were 0.571, 0.776 and 0.853, respectively. Besides, the z-score in assay [4] was 0.163 (inactive).

Consider `O=C1OCCC=C[C@H]2OC34C=CCN(c5ccc(Cl)cc5)C(=O)[C@H]3N(CCO)C(=O)[C@@H]4C12` (stereo not given in full), for which the composite z-score in assay [1] was -0.358; in assay [2], -0.208; in [3], 0.266; in assay [5], -0.45; in assay [6] it was -0.695; in [7], -0.723. Moreover, the composite z-score is -0.683 in assay [8], -0.568 in [9] and -1.16 in [10]. In [4], the z-score was -0.343 (inactive).
